Assay results as given in PubChem BioAssay (NCI).
The panel holds about 83,000 compounds, 20% with a hit somewhere; the sample as a whole holds those more often.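 Activity criterion: percent growth below 10, measured after cells in 96-well plates were exposed to a single compound concentration for 48 hours.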 Calls of active or inactive are those of the source.

system: HL-60(TB) leukemia; assay: NCI-60 one-dose screen, 48 h (100 = growth as untreated, 0 = no growth, -100 = all killed); conditions: 10 µM unless noted

| SMILES | growth |
| --- | --- |
| CCOC(=O)c1nn(C2CCCCO2)c2ccc(NC(=O)CN3CCCC3)cc12 (stereo not given) | 97.4% (inactive) |
| COc1ccc(C(C)=O)cc1N1C(=O)C2C(C1=O)C1(c3ccccc3)C(=O)C2(c2ccccc2)C(c2ccc(C)cc2)=C1c1ccc(C)cc1 (stereo not given) | 17.1% (inactive) |
| OC(c1cccc(-n2ccc(C(F)(F)F)n2)c1)c1cnccc1NC1CCCCCC1 (stereo not given) | -35.7% (active) |
| Cc1c(/C=C/[N+](=O)[O-])ccc2c1[nH]c1ccccc12 | 67.3% (inactive) |
| C=C1CC[C@@H]2[C@](C)(COC(C)=O)[C@H](OC(C)=O)CC[C@@]2(C)[C@@H]1CC(Nc1ccc(S(=O)(=O)Nc2nccs2)cc1)C1=CCOC1=O (stereo not given in full) | -20.9% (active) |
| COc1cc2c(c(OC)c1OC)C(=O)CC(c1cccc(C(=O)Nc3ccc(Br)cc3)c1)O2 (stereo not given) | 13.8% (inactive) |
| COC(=O)C1CC(=O)N(C(=O)Nc2ccc(Cl)cc2Cl)C1 (stereo not given) | 97.8% (inactive) |
| COc1cc(/C=C/c2c(C(C)=O)c(C)nc3ccccc23)cc(OC)c1OC | 0.0645% (active) |
| COc1ccc2[nH]cc(-c3nonc3-c3c[nH]c4ccc(Br)cc34)c2c1 | 76.1% (inactive) |
| O=C1N=c2ccccc2=C1c1sc(=S)n(C2CC(=O)N(c3ccc(Cl)cc3)C2=O)c1O (stereo not given) | 101% (inactive) |
| O=C1CSC(c2ccccc2O)N1c1nnc(Cn2ccnc2)o1 (stereo not given) | 24.9% (inactive) |
| O=C(Nc1cccc(C2=NCCN2)c1)c1cccc(C(=O)Nc2cccc(C3=NCCN3)c2)c1 | 98.7% (inactive) |
| O=C1NC(SCc2ccc(F)cc2)=N/C1=C/c1cccc(OCc2ccc(Cl)cc2)c1 | 61.5% (inactive) |
| Clc1ccc(C2CC(c3cccc(Nc4ccncc4)c3)=NN2c2ccc(Cl)cc2)cc1 (stereo not given) | -45.3% (active) |
| COc1ccc(-c2nnc(COc3ccc(C(=O)/C=C/c4ccco4)cc3)o2)cc1 | 79.7% (inactive) |
| CSc1nc(N)c(N=Nc2ccc(S(=O)(=O)Nc3nnc(C)s3)cc2)c(=O)[nH]1 | 90.4% (inactive) |
| COC(=O)Nc1nc2ccc(S(=O)c3ccccc3)cc2[nH]1 (stereo not given) | 22.7% (inactive) |
| O=C(N=Nc1c(O)[nH]c2ccc(Br)cc12)c1cc(-c2ccccc2)on1 | 84.9% (inactive) |
| Cc1ccc(S(=O)(=O)N2CCc3ccc(O)c4c3C2Cc2ccc3c(c2-4)OCO3)cc1 (stereo not given) | -8.02% (active) |
| CCc1ccc(C(c2ccc(CC)cc2)C(Cl)(Cl)CCl)cc1 | 77.2% (inactive) |
| COc1cc(-c2nn(-c3ccc(NC(=O)c4cc(Cl)cc(Cl)c4)cc3)cc2-c2ccncc2)ccc1Cl | 41% (inactive) |
| Cc1ccc(/C=N/NC(=O)CSc2nc3ccccc3c(=O)n2Cc2ccc(S(N)(=O)=O)cc2)cc1 | 97.8% (inactive) |
| O=C(O)c1ccc(CO)o1 | 85.6% (inactive) |
| O=C(COc1ccc(-c2nc3cc(Cl)c(Cl)cc3[nH]2)cc1)N=Nc1c(O)[nH]c2ccc(Cl)cc12 | 55.5% (inactive) |
| CCN(CC)CCn1c(=O)c2cc(OC)c(OC)cc2c2ccc3cc4c(cc3c21)OCO4 | 3.79% (active) |
